Assay results published in PubChem BioAssay (NCI).
This is part of a sample that, as a whole, favours compounds with a hit. Of some 79,000 tested, about 15% had one in any assay. Calls of active or inactive are those of the source. Cut-off read from the data, not from the text of the source: active = growth inhibition above about 70%; inactive = the rest.

Tests used:
[1] = NCI Yeast Anticancer Drug Screen. Data for the rad50 strain (AID 155);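 note: 0% = growth of vehicle-only cultures of the same strain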; conditions: S. cerevisiae rad50 strain growth inhibition; at 50.0 µM; hits give high values
How it was run: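 Compounds were tested on a yeast strain with an engineered DNA damage repair alteration; the reported value is growth inhibition normalised to vehicle treatment.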

[2] = NCI Yeast Anticancer Drug Screen. Data for the mec2-1 strain (AID 157); conditions: S. cerevisiae mec2-1 strain, at 50.0 µM, hits give high values
How it was run: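 Each compound was tested on mec2-1 yeast, a strain altered in DNA damage repair or cell cycle control. Growth inhibition is reported relative to vehicle.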

[3] = NCI Yeast Anticancer Drug Screen. Data for the sgs1 mgt1 strain (AID 161);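 note: 0% = growth of cultures given vehicle only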; conditions: S. cerevisiae sgs1 mgt1 strain, at 50.0 µM, hits give high values
How it was run: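 Genetically altered yeast, compound exposure, growth inhibition relative to vehicle.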

[4] = NCI Yeast Anticancer Drug Screen. Data for the cln2 rad14 strain (AID 165);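 note: 0% = growth equal to vehicle treated cultures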; conditions: S. cerevisiae cln2 rad14 strain, at 50.0 µM, hits give high values
How it was run: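 Test compounds were added to cln2 rad14 yeast cultures; inhibition of growth was then determined by comparison with vehicle treatment.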

[5] = NCI Yeast Anticancer Drug Screen. Data for the bub3 strain (AID 167); conditions: S. cerevisiae bub3 mutant strain, at 50.0 µM, hits give high values
How it was run: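 Growth of a checkpoint-deficient yeast mutant is measured after compound exposure. Values represent inhibition relative to vehicle.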

[6] = NCI Yeast Anticancer Drug Screen. Data for the mlh1 rad18 strain (AID 175); conditions: S. cerevisiae mlh1 rad18 strain growth inhibition; at 50.0 µM; hits give high values
How it was run: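 Inhibition values reflect reduced growth of mutant yeast versus vehicle-treated controls following compound exposure; the mutations affect DNA damage repair.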

Measured: growth inhibition

NCCCNCCCCNCCCNCc1c2ccccc2c(CNCCCNCCCCNCCCN)c2ccccc12
active: [1] 90.7% | [2] 93.1% | [3] 93.2% | [4] 91.9% | [5] 91.8% | [6] 90.8%

Oc1cc2c(cc1O)C1c3ccc(O)c(O)c3OCC1(O)C2 (centres undefined)
inactive: [1] 21.9% | [2] 13% | [3] 22.7% | [4] -1% | [5] 9.4% | [6] 22.4%

COc1ccc(N=N/C(=N/NC(=O)c2ccccc2)c2ccc(N(CCC#N)CCC#N)cc2C)cc1
inactive: [1] -4.35% | [2] -13.5% | [3] -22.8% | [4] -7.2% | [5] -23.1% | [6] -44.5%

O=C1NC(=S)N/C1=C/c1ccc2c(c1)CCC2
inactive: [1] 13.9% | [2] -20.2% | [3] 20.6% | [4] 12.4% | [5] 31.8% | [6] 12.7%

Cn1c(/N=C(/N)N=C(N)N)cc(=O)n(C)c1=O
inactive: [1] 12.8% | [2] 5.45% | [3] 20.3% | [4] 34.7% | [5] 29.6% | [6] 21.8%

CC(=O)Oc1ccc(NCNc2ccc(OC(C)=O)cc2)cc1
inactive: [1] -11.8% | [2] 0.95% | [3] -3.2% | [4] -26.6% | [5] -2.25% | [6] -3.35%

N#CCCS(=O)(=O)O
inactive: [1] 29.1% | [2] 21.9% | [3] -6.9% | [4] 1.95% | [5] 15.9% | [6] 13.8%

CCCCCCCCCCCCCCCCc1c(C(=O)OC)nc(NN)[nH]c1=O
inactive: [1] -6.3% | [2] 5.2% | [3] -26.5% | [4] -2.85% | [5] 2.1% | [6] -12.8%

Cc1cccc(Cl)c1N=Nc1c(N)nc(N)[nH]c1=O
inactive: [1] 15.8% | [2] -20.8% | [3] -5.1% | [4] -4.8% | [5] -0.35% | [6] -0.5%

CCOc1ccc(/C=C(\NC(=O)c2ccccc2)C(=O)Nc2ccccc2)cc1OC
inactive: [1] 4.8% | [2] -12.6% | [3] -4.45% | [4] -25.6% | [5] -0.15% | [6] 2.1%

Cc1[nH]c(C)c2ccc(=O)ccc12
inactive: [1] -51.4% | [2] -8.35% | [3] -16.6% | [4] -58.2% | [5] -2% | [6] -7.65%

CCCCC(CC)COC(=O)CSC#N (centres undefined)
inactive: [1] -6.7% | [2] -7.55% | [3] -9.85% | [4] -15.6% | [5] 2.05% | [6] -15.1%

CCCCCCCCCCCCOc1ccc(Sc2ccc(OCCCCCCCCCCCC)cc2C)c(C)c1
inactive: [1] -16.2% | [2] -8.05% | [3] -0.95% | [4] -26.2% | [5] 6.35% | [6] -11.2%

Cc1ccc(S(=O)(=O)OC2COC3C2OC2OC(C)(C)OC23)cc1 (centres undefined)
inactive: [1] 19.1% | [2] 11.2% | [3] 0.2% | [4] -9.1% | [5] 7.4% | [6] 0.35%

O=C(Nc1ccccc1)c1cccnc1
inactive: [1] -4% | [2] -18.4% | [3] -0.2% | [4] -13.9% | [5] -2.75% | [6] -2.65%

NC(=O)c1[nH]c(/N=N/c2nc[nH]c2C(N)=O)nc1N
inactive: [1] 24.9% | [2] 21.6% | [3] 9.95% | [4] -17.1% | [5] -4.65% | [6] 16.4%

CC1CCC(O)CC1C (centres undefined)
inactive: [1] -17.9% | [2] -24.6% | [3] -57% | [4] 27.2% | [5] -33.6% | [6] -10.1%

CCCCCCCCCCCCCC(=O)Oc1ccc([N+](=O)[O-])cc1
inactive: [1] -2.65% | [2] 0.05% | [3] -13.1% | [4] 11.2% | [5] -9.2% | [6] 14.4%

COc1cccc(CCN(CCOC(N)=O)CCOC(N)=O)c1OC
inactive: [1] -10.1% | [2] -5.25% | [3] 2.9% | [4] -7.35% | [5] -4.85% | [6] -2.65%
